Bioassay records from PubChem BioAssay.
This is a sample that favours compounds with a hit; in the whole collection about 19% have one here.
IL1B secr inh = blocks inflammasome-driven IL-1 beta release; THP-1 LPS/ATP IL-1B secretion, AlphaLISA, 16 h; stronger effect = lower value; activity change, % at 57.5 µM; hit rate 4.7% among 360,000; in the data active = activity change below about -50%; inconclusive = mostly about -30% to -49%
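Secreted IL-1B measured by AlphaLISA bead assay after 16 h compound exposure of THP-1 cells; compounds (final up to 57.5 uM) added 1 h before LPS (250 ng/mL) and ATP (1.25 mM) stimulation; lower signal means less secretion.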
DT40 TDP1 no CPT = qHTS for Inhibitors of human tyrosyl-DNA phosphodiesterase 1 (TDP1): qHTS in cells in absence of CPT; DT40 Tdp1-/- hTDP1 cells, no CPT, ATP luminescence, 48 h; Potency, µM (doses to about 46.2 µM), inactives show top-dose activity change, negative = growth inhibition, most hits filed as inhibitors; hit rate 15% among 420,000; note: potency is the fitted concentration of half-maximal effect; nearly all actives have a fitted effect of over 55% in size
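Growth kinetics read by CellTiter-Glo luminescence after ≥48 hr at 37 °C. Cells: DT40 Tdp1-/- stably carrying human TDP1, 400 per well, compound exposure in the absence of CPT (DMSO vehicle).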
HT1080-NT tox = kills 2HG-producing HT-1080-NT fibrosarcoma cells; Potency, µM (titrated, usually from 46.1 µM), inactives show at the top dose activity, negative = less viability, usual class: cytotoxic; hit rate 1.6% among 360,000; HT-1080-NT fibrosarcoma viability, CellTiter-Glo ATP luminescence, 48 h;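 note: NT is the 2HG producing partner of a matched IDH1 knockdown line; potency is the fitted concentration of half-maximal effect; 0% = DMSO-treated cells and -100% = media-only wells without cells; nearly all actives have a fitted effect of over 55% in size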
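Viability of the 2HG-overproducing fibrosarcoma line after 48 hours of compound exposure at 37 degrees C was determined by luminescence with CellTiter-Glo, and concentration-effect curves were then fitted and categorized.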
HT1080 IDH1KD tx = HT-1080 IDH1 knockdown cell toxicity (counter line); HT-1080 IDH1 knockdown viability, ATP luminescence, 48 h; Potency, µM (series often up to 46.1 µM), inactives show at the highest dose activity, negative = toxicity, usual class: cytotoxic; hit rate 2% among 360,000;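 note: potency is the fitted concentration of half-maximal effect; 0% = DMSO wells and -100% = cell-free medium wells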
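Viability of IDH1-knockdown HT-1080 fibrosarcoma cells was assessed by CellTiter-Glo after 48 h at 37 °C with titrated compound; concentration-effect curves were classified by fit quality and response size.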
TDP1 cell CPT = growth inhibition of DT40 Tdp1-/-;hTDP1 cells with camptothecin (screen for TDP1 inhibitors) | chicken DT40 Tdp1-/-;hTDP1 cells + 20 nM CPT, ATP luminescence, 48 h | Potency, µM (titrated, usually from 46.2 µM), for inactives: top-dose activity change, negative = growth inhibition, hits mostly inhibitors | AID 686979 | hit rate 12% among 420,000; note: potency is the fitted concentration of half-maximal effect; nearly all actives have a fitted effect of over 55% in size
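Chicken DT40 Tdp1-/- cells complemented with human TDP1, 400 cells/well, exposed to compounds plus 20 nM camptothecin for at least 48 h at 37 C; viability read as ATP content by CellTiter-Glo luminescence.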
Starred values were filed as active, the others as inactive; ? = inconclusive; . = not tested or not shown; [ ] = remark or other dose. Unless noted, calls come from the whole dose curve; as a rule, active = well fitted curve in the direction sought with a large enough effect; inconclusive = small, poorly fitted or top-dose-only effect, or another doubt; inactive = no such curve, though single readings can be large; an effect the other way counts as inactive or inconclusive. Unless noted, % is set by controls: 0 for no effect and ±100 for the full control effect.

SMILES	IL1B secr inh	DT40 TDP1 no CPT	HT1080-NT tox	HT1080 IDH1KD tx	TDP1 cell CPT
CCCc1cc(=O)n2[nH]cc(-c3ccc(Cl)cc3)c2n1	53.3	5.8µM*	?	?	5.8µM*
CCCCC/C=C/C1=CC(=O)C[C@H](c2ccc(OC)c(OC)c2)C1	-21.6	10.3µM*	-4.0%	-2.1%	20.6µM*
Cn1ccc2c(N(Cc3ccccc3)Cc3ccccc3)cc3c(c21)C1CCC3O1 (stereo unspecified)	0.0	18.4µM*	-19.4%	-16.1%	?
Cc1cccc2[nH]c(CN(C)C(=O)CC3C(=O)NCCN3CC(C)(C)C)nc12 (stereo unspecified)	-2.2	-24.5%	-5.7%	-8.5%	3.5%
CCN1C(=O)N[C@H](c2ccc(Br)cc2)C(C(C)=O)=C1C	36.3	16.4µM*	2.4%	3.2%	20.6µM*
CCn1c(SCC(=O)Nc2ccc(OC)c(S(=O)(=O)N3CCCCC3)c2)nnc1C1CC1	-11.6	10.2%	0.2%	0.7%	5.9%
O=c1c2ccccc2nc2ccc(NCc3cccs3)nn12	-29.2	-7.1%	17.0%	2.1%	-21.0%
CCN1C(=O)/C(=C/c2ccc(C)s2)SC1=Nc1ccc(OC)cc1	-14.9	9.2µM*	-13.4%	?	9.2µM*
COc1ccc(Cn2c(SCC(=O)Nc3ccc(OC)cc3)nc3ccccc32)cc1	.	?	.	.	25.9µM*
CC1(C)CC(=O)C(C(=O)Cc2ccccc2[N+](=O)[O-])C(=O)C1	-1.7	-23.4%	16.2%	11.9%	2.5%
O=c1cc(CN2CCN(c3ccccc3)CC2)c2cc(O)c(-c3ccccc3)cc2o1	23.8	10.3µM*	-1.5%	-3.2%[9.24 µM]	5.8µM*
CCOc1ccccc1CN1CCc2nc(N3CCN(c4ccccc4F)CC3)ncc2C1	.	20.6µM*	.	.	16.4µM*
COc1ccc(NC(=O)CSc2nc3ccc(Nc4nc(N5CCOCC5)nc(N5CCOCC5)n4)cc3s2)cc1	-9.6	6.51µM*	1.9%	2.4%	11.6µM*
COc1cccc(/C=C2/Sc3ccc(C(=O)NCCN4CCCCCC4)cc3NC2=O)c1	-27.3	?	?	-16.4%	?
CN(C)c1ccc(-c2ccc3ncnc(N(C)Cc4ccco4)c3c2)cc1	.	2.59µM*	.	.	4.11µM*
CN1c2ccccc2C(=O)NC1c1ccc([N+](=O)[O-])s1 (stereo unspecified)	.	?	-0.8%	-16.4%	-9.0%
C=CCNC(=O)c1ccccc1NC(=O)C1COc2ccccc2O1 (stereo unspecified)	13.3	0.5%	-27.4%	-7.9%	-0.8%
CC(OC(=O)Cc1n[nH]c(=O)c2ccccc12)C(=O)Nc1ccc(F)cc1 (stereo unspecified)	19.3	-18.8%	7.2%	-4.8%	?
Cc1cnc(CNc2ncncc2-c2c(C)noc2C)cn1	.	2.59µM*	.	.	3.66µM*
COc1ccc([N+](=O)[O-])cc1NC(=O)CSc1nc(C)cc(C)n1	27.2	?	-8.0%	-5.6%	16.4µM*
CCCc1nc2ccccc2n2c(-c3cccc(C)c3)c3c(=O)n(C)c(=O)n(C)c3c12	.	8.2µM*	.	.	?
Cc1ccc(CNC(=O)C(Cc2ccccc2)NS(=O)(=O)c2cccs2)cc1 (stereo unspecified)	0.7	-20.5%	-29.4%	0.0%	?
